The structures appear in SMILES notation.

What all share (format): functional
For assay [1], the system named is Plasmodium falciparum. Briefly: GSK_TCMDC: Inhibition of Plasmodium falciparum 3D7 in whole red blood cells, using parasite LDH activity as an index of growth. Test compounds present at 2uM.
The subject of assay [2] is Plasmodium falciparum. The assay is described as follows: GSK_TCMDC: Inhibition of Plasmodium falciparum Dd2 in whole red blood cells, using parasite LDH activity as an index of growth. Test compounds present at 2uM.
Assay [3] deals with HepG2. Briefly: GSK_TCMDC: Percent inhibition of human HepG2 cell line. Test compounds present at 10uM.

Broadly, the Inhibition is the drop in the measured response relative to a control, in per cent. A lower Inhibition goes with a weak effect. In the case of `NCc1cccc(-c2ccccc2CNC2CCN(Cc3ccccc3)CC2)c1.O=C(O)C(F)(F)F`, the Inhibition was determined as 94% in assay [1], 4% in assay [2] and 0% in assay [3].
With `Cl.O=c1cc(NCCCNCc2cc3ccc(Br)cc3s2)[nH]c2ccccc12`, the Inhibition in assay [1] stood at 92%; in assay [2] it was 8%; in assay [3] it was 18%.
As for `COc1ccc(CCn2c(=N)c(C(=O)NCc3ccc(C)cc3)cc3c(=O)n4ccccc4nc32)cc1`, the Inhibition in assay [1] turned out to be 97%; in assay [2] it was 16%; in assay [3] it was 13%.
With `O=C(Nc1ccc(OC2CCN(Cc3ccccc3)C2)c(Cl)c1)c1ccc(F)cc1.O=C(O)C(F)(F)F` (stereo not drawn), the Inhibition came to 90% in assay [1], 87% in assay [2] and 7% in assay [3].
The like results for `COCC(=O)N(Cc1ccccc1-c1cccc(CNCc2ccc3c(c2)OCO3)c1)C1CCN(Cc2ccccc2)CC1.O=C(O)C(F)(F)F` were, in that order, 94%, 72% and 33%.
As to `COc1cc(Cc2cnc(N)nc2N)cc(OC)c1OCCCCC(=O)O.Cl`, the figures for the Inhibition in assay [1], in assay [2] and in assay [3] were 88%, 0% and 0%, respectively.
With `CC(O)C1CCCCN1C(=O)c1ccc(-c2ccc(-c3nc4cc(F)ccc4[nH]3)cc2)cc1` (stereo not drawn), the Inhibition in assay [1] was 100%; in assay [2], 99%; in assay [3] it was 43%.
As to `Nc1nc2ccc(S(=O)(=O)Nc3ccc(C(=O)N[C@@H](CCC(=O)O)C(=O)O)c(F)c3)cc2c(=O)[nH]1`, the Inhibition in assay [1] came to 97%; in assay [2], 16%; in assay [3] it was 37%.
As for `OCCn1c(CNCCCNc2nc3ccccc3[nH]2)cc2c(Cl)cc(Cl)cc21`, the values for the Inhibition in assay [1], in assay [2] and in assay [3] were 95%, 0% and 29%, respectively.
In the case of `Cc1cccc2nc(-c3ccc(-c4cccc(CNCCc5ccncc5)c4)s3)[nH]c12.O=C(O)C(F)(F)F`, the Inhibition in assay [1] is listed as 100%; in assay [2], 89%; in assay [3] it was 11%.
With `Cn1cnc2c(SCc3ccc(OCc4ccccc4)cc3)ncnc21`, the Inhibition in assay [1] is 95%; in assay [2], 87%; in assay [3], 1%.
Consider `COc1ccc(-c2ccc(NC(=O)c3cccc(Cl)c3)cc2)cc1CNC(C)C.O=C(O)C(F)(F)F`, for which the values for the Inhibition in assay [1], in assay [2] and in assay [3] were 100%, 88% and 26%, respectively.
Turning to `CCCCN1CCN(c2cc(NS(=O)(=O)c3cccc(C(=O)Nc4ccc(C(F)(F)F)cc4)c3)ccc2OC)CC1.O=C(O)C(F)(F)F`, the Inhibition in assay [1] was found to be 99%; in assay [2] it was 7%; in assay [3], 6%.
As to `COc1cccc(CC(=O)NC2CCN(c3ccnc4cc(Cl)ccc34)C2)c1.O=C(O)C(F)(F)F` (stereo not drawn), the Inhibition was 100% in assay [1], 85% in assay [2] and 9% in assay [3].
`CCCNCc1ccc(-c2ccc(CN(CCOC)C(=O)c3cnc(C)cn3)cc2)nc1.O=C(O)C(F)(F)F`: the Inhibition turned out to be 81% in assay [1], 14% in assay [2] and 0% in assay [3].
The like results for `CN1CCC(C(=O)Nc2cccc(-c3ccc(-c4nc5ccccc5[nH]4)cc3)c2)CC1` were, in that order, 82%, 15% and 7%.
Consider `COc1cc(CNC[C@@H](O)[C@H](Cc2ccccc2)NC(=O)c2cc(OC(C)C)cc(N3CCCS3(=O)=O)c2)cc(OC)c1.Cl`, for which the Inhibition in assay [1] is on record as 97%; in assay [2], 72%; in assay [3], 0%.
In the case of `O=C(NCCCCN1CCC(c2c[nH]c3ccc(-c4ccccc4)cc23)CC1)c1ccc(-c2ccccc2)cc1.O=C(O)C(=O)O`, the Inhibition in assay [1] is reported as 97%; in assay [2], 40%; in assay [3] it was 48%.
As for `Cc1noc(C)c1-c1cccc(CNCc2cccc(-c3ccc(-c4nc5cccc(C)c5[nH]4)cc3)c2)c1.O=C(O)C(F)(F)F`, the figures for the Inhibition in assay [1], in assay [2] and in assay [3] were 100%, 69% and 24%, respectively.
`COc1cc2nc(N3CCC(CNC(=O)c4ccc(NC(=O)c5ccc(Cl)cc5)cc4)CC3)nc(N)c2cc1OC`: the Inhibition in assay [1] is given as 100%; in assay [2], 100%; in assay [3] it was 98%.
Consider `Nc1nc(N)c2cc(Sc3ccc4ccccc4c3)ccc2n1`, for which the figures for the Inhibition in assay [1], in assay [2] and in assay [3] were 95%, 92% and 66%, respectively.
As to `O=C(NC1CCN(c2ccc(F)cc2[N+](=O)[O-])CC1)c1cccs1`, the Inhibition in assay [1] was 90%; in assay [2], 91%; in assay [3], 0%.
Turning to `O=C(O)C(F)(F)F.c1cc(CNCCc2ccncc2)cc(-c2cccc(-c3nc4ccccc4[nH]3)c2)c1`, the Inhibition in assay [1] amounted to 100%; in assay [2], 88%; in assay [3] it was 21%.
In the case of `C=CCOC(=O)O[C@@H]1[C@@H](OC(=O)OCC=C)[C@@H](OC)O[C@H](COC(c2ccccc2)(c2ccccc2)c2ccccc2)[C@H]1OC(=O)OCC=C`, the Inhibition in assay [1] was 95%; in assay [2] it was 96%; in assay [3], 5%.
For the compound `O=C(O)C(F)(F)F.c1ccc(CN2CCC(NCc3ccccc3-c3ccc(CNCc4ccc5c(c4)OCO5)cc3)CC2)cc1`, the Inhibition was 100% in assay [1], 49% in assay [2] and 26% in assay [3].
Regarding `CCCCCCCNC(=O)NCC1CCCN(CCCCCNC(=O)/C=C/c2ccc(Cl)c(Cl)c2)C1` (stereo not drawn), the Inhibition in assay [1] came out at 86%; in assay [2], 7%; in assay [3], 98%.

The values above are taken from ChEMBL document CHEMBL1157539, “Thousands of chemical starting points for antimalarial lead identification” (Nature, 2010).
